# Mdm2 MdmX PPI: disrupts the human Mdm2-MdmX interaction | 3% of 330,000 active | AID 485346 | inhibition, % at 8 µM | SaOS-2 split-luciferase Mdm2/MdmX complementation, luminescence;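 active = inhibition of at least 50% at 8 µM in the primary screen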
# Calb FLC: C. albicans growth modulation with fluconazole. growth inhibition, % (concentration not given with the values). C. albicans CaCi-2 (fluconazole-resistant clinical isolate) + fluconazole, Alamar Blue growth, 48 h. 0.57% of 300,000 active;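 active = growth inhibition above about 58% in most replicates, limit read from the data, passing the limit was not always enough; inconclusive = exactly half the replicates above a set limit; inactive = most replicates below a set limit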;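 also: all wells also contain fluconazole at 8 µg/ml as a sub-toxic cotreatment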
# MPTP inh: inhibitors of mitochondrial permeability transition pore | AID 602449 | 1.4% of 360,000 active | inhibition, % at 10 µM | isolated mouse mitochondria, Ca2+ swelling absorbance, 30 min;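 active = inhibition of 50% or more, scaled per plate between neutral and stimulator controls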
# CSC inhib: cancer stem cell inhibition; inhibition, % at 7.5 µM; 1.1% of 300,000 active; cancer stem cell-like cells viability, luminescence; in the data active = inhibition above about 75%; inconclusive = no clear call, values can overlap the other calls; tested in HMLE shEcad cells
# Beta cell apopt: beta cell apoptosis inhibition; INS-1E cytokine-induced death, ATP luminescence, 48 h; percent of positive-control rescue, neutral wells zero; 0.8% of 300,000 active; protection from apoptosis, % (concentration not given with the values);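 active = Every replicate reaches about 75%, or at least half do and their mean reaches it too, limit read from the data; inconclusive = At least half of replicates reach the limit but their mean does not; inactive = Under half of replicates reach the limit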;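 also: higher means more ATP so stronger rescue from cytokine killing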
# SKKanGAS inh: SKKanGAS growth inhibition | S. pyogenes SKKanGAS, kanamycin growth, BacTiter-Glo, 6 h | inhibition, % at 7.5 µM | 1.3% of 300,000 active | AID 1662;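 active = mean replicate score, as percent of positive control median, at least 50; inconclusive = mean below 50 but one replicate at or above 50; inactive = mean and every replicate below 50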;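 also: strain carries kanamycin resistance gene driven by streptokinase promoter and grows in 40 µg/ml kanamycin; loss of luminescence reflects streptokinase promoter inhibition or plain growth inhibition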
# MPTP counter: mitochondrial membrane potential, counter-screen | shares compounds with MPTP inh | isolated mitochondria, Rhodamine 123 fluorescence | inhibition, % at 10 µM | 78% of 5,000 active | AID 624504; in the data active = inhibition above about 22%
# MPTP abs DR: dose response confirmation of mitochondrial permeability transition pore inhibitors; AID 651561; shares compounds with MPTP inh; IC50, µM; isolated mitochondria swelling, absorbance; 58% of 780 active; in the data active = IC50 below about 20 µM
# MPTP counter DR: active in counter-screen for permeability transition pore inhibitors; shares compounds with MPTP inh; 49% of 780 active; IC50, µM; AID 651564; isolated mitochondria counterscreen, fluorescence read-out; in the data active = IC50 below about 80 µM
# Hits are given with their value; n = inactive; u = inconclusive; x = not tested or not shown. Compounds with a hit are over-represented: about 5.4% of the library has one in this group of screens.
SMILES,Mdm2 MdmX PPI,Calb FLC,MPTP inh,CSC inhib,Beta cell apopt,SKKanGAS inh,MPTP counter,others
CCCc1nc(SC2CCCC2)c2c(=O)n(C)c(=O)n(C)c2n1,n,n,72,n,n,n,n,MPTP abs DR=n;MPTP counter DR=70
CC(C)(C)c1ccc(S(=O)(=O)N2CCC(c3nc4ccc(Cl)cc4[nH]3)CC2)cc1,n,n,93.8,n,x,u,89.5,
COc1nnc(-c2ccc(N3CCOCC3)c(NC(=O)C3CCCCC3)c2)c2ccccc12,n,n,n,n,n,n,x,
O=C1C(Cl)=C(NCCCO)C(=O)c2ccccc21,n,u,n,n,n,n,x,
CC(C)(C)C1CCC2(CC1)C(C#N)=C(SCC(=O)NC1CCCCC1)NC(=O)C2C#N (configuration not stated),n,u,79,u,107,n,88,
Cc1nn(-c2ccccc2)c(Cl)c1/C=N/NC(=O)c1ccccc1NS(=O)(=O)c1cccs1,n,n,88,n,n,n,66,
Cc1ccc(OCC(O)Cn2c(=N)n(CCN3CCOCC3)c3ccccc32)cc1 (configuration not stated),n,n,52,n,n,n,n,MPTP abs DR=n;MPTP counter DR=n
CCCCN(C(=O)c1cccs1)c1c(N)n(Cc2ccccc2)c(=O)[nH]c1=O,n,x,n,n,n,x,x,
Oc1ccc(Br)cc1-c1cc(-c2ccccc2Cl)[nH]n1,n,n,74,n,n,n,59,
COc1cccc(C2OC(=O)c3ccccc3N2C(C)=O)c1OC(C)=O (configuration not stated),n,n,n,n,n,n,x,
CCN1C(=O)[C@H]2[C@@H](c3ccc(-c4ccccc4)cc3)N[C@@](Cc3ccccc3)(C(=O)OC)[C@H]2C1=O,n,n,n,n,n,n,x,
COc1cc(OC)c(OC)cc1CNC(=O)c1cccc(S(=O)(=O)N2CCc3ccccc3C2)c1,n,x,98,x,x,x,104,
CCCOc1ccc(C(=O)NC(=S)NNC(=O)c2c(-c3ccccc3)noc2C)cc1,n,n,69,n,n,100,n,
N#CC1=C(SCC(=O)NC23CC4CC(CC(C4)C2)C3)NC(=O)C(C#N)C12CCCCC2 (configuration not stated),n,n,80,n,n,n,87,
CCOC(=O)c1cnc(-n2nc(C)cc2C)nc1Nc1cccc(C(=O)O)c1,n,n,n,n,n,n,x,
COc1cc(NC(=O)NCCN2CCN(c3ccc(Cl)cc3)CC2)ccc1C,n,u,70,n,n,n,n,MPTP abs DR=n;MPTP counter DR=73
O=C(c1ccccc1)c1ccc(OCCCN2CCCC2)cc1,n,n,n,n,n,n,x,
N#CCCn1nc(-c2ccc(Br)cc2)cc1Nc1ccccc1NC(=O)C(F)(F)F,n,n,95,n,n,n,84,
CCCCCc1c(-c2ccccc2OC)ncn1CCc1ccccc1OC,x,x,81,x,x,x,113,
C(=N\NC(=Nc1ccccc1)c1ccccn1)/c1ccccn1,n,n,n,n,n,n,x,
O=C(NNS(=O)(=O)c1ccc(F)cc1F)C1Cc2c(ccc3ccccc23)O1 (configuration not stated),n,n,73,n,n,n,52,
Cn1c(=O)[nH]c(=O)c2c1nc(N1CCN(Cc3ccccc3)CC1)n2CCCc1ccccc1,n,n,n,n,n,n,x,
COc1ccc(-c2csc(NC(=O)Cc3ccccc3F)n2)c(OC)c1,n,n,n,n,n,n,x,
CCn1nnc2cc(C(=O)NCC(c3ccccc3OC)N(C)C)ccc21 (configuration not stated),n,n,n,x,n,n,x,
CN(C)S(=O)(=O)c1cc(NC(=O)CSc2ncc(C(F)(F)F)cc2Cl)ccc1Cl,n,n,74,n,n,n,86,
SMILES,Mdm2 MdmX PPI,Calb FLC,MPTP inh,CSC inhib,Beta cell apopt,SKKanGAS inh,MPTP counter,others
C[C@H](NC(=O)c1nc[nH]c1C(=O)N[C@@H](Cc1ccccc1)C(=O)OCc1ccccc1)C(=O)OCc1ccccc1,n,n,n,n,n,n,x,
CCCC[C@H](CC(=O)c1ccccc1)[C@@H](OC(C)=O)C(=O)Oc1c(C(C)C)cccc1C(C)C,n,x,n,n,n,x,x,
Cc1ccc(N2C(=O)c3ccccc3C2C(=O)c2cc(C)ccc2O)cc1 (configuration not stated),n,n,67,n,n,n,71,
Cc1ccc(NC(=O)[C@@H]2O[C@H](CO)[C@@H](O)[C@H]2O)cc1C(F)(F)F,x,x,n,x,x,x,x,
Cc1ccc(NC(=O)COc2ccccc2C(=O)Nc2ccccc2)cc1Cl,n,n,n,n,n,n,x,
O=C(c1cc2nc(-c3ccc(F)cc3)cc(C(F)(F)F)n2n1)N1CCCCC1c1cccnc1 (configuration not stated),n,n,90,n,n,n,90,
O=C(Nc1ccc(Cl)cc1)C1=Cc2ccccc2OC1,n,n,89,n,n,n,108,
COc1ccc(N=Cc2cc(Cc3ccccc3Cl)cc([N+](=O)[O-])c2O)cc1OC,n,u,62,x,n,n,n,
Cc1ccc(SCC(=O)Nc2ccccc2C(=O)N2CCOCC2)cc1,n,n,n,x,n,n,x,
